We go through 66 compounds from ChEMBL document CHEMBL3988442, “University of Dundee, Small-Polar-MMV Screening Library” (2021).

In all, about 48,000 compounds went through this assay and about 13,000 (27%) showed an effect of 50% or more. The list shows a part of the results.

The assay relates to Wolbachia pipientis. Briefly: Anti-Wolbachia Cell-Based Screen. The class given is functional. The following applies: 5 µM. On the set-up: scale not given: in the data most compounds retested in dose-response had high values.
Turning to `O=C(NCCCN1CCN(c2ncccn2)CC1)NCC1CCCO1` (stereo unspecified), the “Percent Effect” value was 8.99%.
In the case of `CCN(C(=O)NCc1cccnc1N(C)C)C(C)c1cccnc1` (stereo unspecified), the “Percent Effect” value was -18.28%.
`Cc1ccc(C(=O)NCC(O)CN2CCCC2=O)c(C)c1` (stereo unspecified): the “Percent Effect” value is -3.657%.
The value for `CCN(CC1CCOC1)C(=O)c1ccccc1N1CCOCC1` (stereo unspecified) was 5.823%; that for `CCC(O)CN1CCN(C(=O)C2(c3ccc(C)c(OC)c3)CC2)CC1` (stereo unspecified) was -7.505%.
For `Cc1ccc(CN2CCC(c3nnc(CN4CCCCC4)n3C)CC2)o1` the value was -6.981%; for `COc1ccc(CN2CCO[C@H]3[C@H](OCCN4CCCC4)CC[C@@H]32)cc1.O=C(O)C(F)(F)F.O=C(O)C(F)(F)F`, 97.25%; for `CN(C)C(C(=O)N1CCN(C(=O)c2ccc[nH]2)CC1)c1ccc(F)cc1` (stereo unspecified), 1.074%.
Turning to `c1cnc(Nc2cncc(C3CCCN(c4cnccn4)C3)n2)nc1` (stereo unspecified), the “Percent Effect” value turned out to be 136.5%.
With `CN(C)Cc1ccnc(C2CN(CCCc3ccccc3)CCO2)n1` (stereo unspecified), the “Percent Effect” value is recorded as 114%.
For `CN(C)C(=O)N1CCC2(CC1)CN(CC1CC1)CC21CCNC1=O.O=C(O)C(F)(F)F` (stereo unspecified) the value was -46.87%; for `CCN1CC2(CC1=O)CN(C(=O)NC(C)C)CCN(C(=O)NC(C)C)C2`, 115.2%.
The value for `CCCC(NC(=O)c1cc(C2CC2)[nH]n1)c1nnc2ccccn12` (stereo unspecified) was 4.911%.
Regarding `O=C(NCCC1CN(Cc2c[nH]cn2)CCO1)c1ccccc1O` (stereo unspecified), the “Percent Effect” value is -1.985%.
For `O=C(Nc1cc(-c2ccccc2)on1)N1CCN(CCO)CC1`, the “Percent Effect” value was -8.087%.
For `Cc1ncccc1OC1(C(=O)NCCNc2ccccc2)CCNCC1` the value was -10.51%; for `Cc1nc2c(c(C)c1CC(=O)NCc1ccccc1F)c(=O)[nH]n2C`, 107.2%; for `COc1ccnc(N2CCN(Cc3ncc(-c4ccccc4)o3)CC2)n1`, -5.442%.
The value for `O=C(NCc1ccco1)N1CCCCC1c1nc(-c2ccncc2)no1` (stereo unspecified) was 87.86%; that for `COc1cc(N2CCC3(CC2)CC(N2CCN(C)CC2)CO3)ncn1.O=C(O)C(F)(F)F.O=C(O)C(F)(F)F` (stereo unspecified) was -26.84%.
As for `CCc1nc(CNCC2CCCN2c2cc(NC)ncn2)cs1` (stereo unspecified), the “Percent Effect” value turned out to be 9.196%.
Consider `CN(C)CCSc1ccc(NC(=O)c2nccn3ccnc23)cc1`, for which the “Percent Effect” value came out at 11.77%.
In the case of `Cc1ccc(CN2CC[C@H]3[C@H]2CCN3S(=O)(=O)C2CC2)cc1.O=C(O)C(F)(F)F`, the “Percent Effect” value is listed as -0.5114%.
On to `OCCN1CCC(CNCc2ccc(Br)cc2)CC1`, for which the “Percent Effect” value amounted to -27.23%.
In the case of `Cc1ccc(Oc2ccc(NC(=O)NCC3CCOC3)cn2)cc1C` (stereo unspecified), the “Percent Effect” value is -4.291%.
In the case of `Cc1ccc(F)cc1C(=O)NCc1ccc(C(=O)O)o1`, the “Percent Effect” value is 7.122%.
As to `CN1CCc2cc(C(=O)N(C)C)c(NCC3CC3)nc2CC1.O=C(O)C(F)(F)F.O=C(O)C(F)(F)F`, the “Percent Effect” value was determined as 92.24%.
As to `Cc1nc(N2CCCC(C)C2)nc2cc(S(C)(=O)=O)ccc12` (stereo unspecified), the “Percent Effect” value was -6.696%.
As for `O=C(Nc1cc(-n2cccc2)ccc1F)N1CCCC1`, the “Percent Effect” value worked out at -21.77%.
Consider `Cc1cnc(N2C[C@@H]3CCN(CC4CC4)C(=O)[C@H]3C2)nc1`, for which the “Percent Effect” value is on record as 4.769%.
Consider `Cn1ncc2c(NCCOc3ccc(F)cc3)nc(C3CCCC3)nc21`, for which the “Percent Effect” value was found to be 8.04%.
As for `COc1ccc(CN2C[C@@H]3COC[C@]3(COc3cccnc3)C2)cc1.O=C(O)C(F)(F)F.O=C(O)C(F)(F)F`, the “Percent Effect” value was 13.03%.
For `COCCN1CCCC(c2nc3c([nH]2)CC(C)(C)CNC3=O)C1` (stereo unspecified) the value was -7.15%; for `CC(=O)Cn1cc(C#N)c(=O)c2cc(Br)ccc21`, -39.25%.
Turning to `COCC1c2c(cnn2CC2CC2)CCN1Cc1cccs1.O=C(O)C(F)(F)F.O=C(O)C(F)(F)F` (stereo unspecified), the “Percent Effect” value is -10.1%.
For `O=C(NC1CC1)c1cccc(Oc2ccc3nncn3n2)c1`, the “Percent Effect” value worked out at 135.1%.
The value for `CCN1C(=O)CC(c2cnn(C)c2)C12CCN(C(=O)C1CC=CC1)CC2` (stereo unspecified) was -6.196%; that for `CC(=O)N1N=C(c2ccccc2)OC1C(=O)NCCOc1ccccc1` (stereo unspecified) was 130.7%.
For the compound `Cc1cnccc1N1CCCN(Cc2ccc(-c3cc[nH]n3)o2)CC1`, the “Percent Effect” value worked out at 39.38%.
The value for `Cc1cc(C)nc(N2CCN(C(=O)c3cc(Cl)c[nH]3)CC2)n1` was -2.597%; that for `Cc1ccc(N2CCc3ncc(CNc4ccccn4)n3CC2)nn1` was 114.5%.
Take `COc1cc(C(=O)N2CCCC2CC(=O)c2cnn(C)c2)ccc1F` (stereo unspecified): the “Percent Effect” value was -15.51%.
`Oc1ccccc1N1CCN(c2ncnc3sc4c(c23)CCNC4)CC1`: the “Percent Effect” value came out at -35.6%.
The value for `CCN1C[C@@H]2CN(C(=O)C3CC=CC3)C[C@@H]2C1=O` was 14.39%; that for `CC(C)C(O)C(C)(C)CNC(=O)NCc1ccc(-n2cncn2)cc1` (stereo unspecified) was -5.14%.
As to `CN1CCN(c2ncnc3c2CCN(c2ncc(F)cn2)CC3)CC1.O=C(O)C(F)(F)F`, the “Percent Effect” value is listed as 6.683%.
For `CC(C)c1nc2c(n1C)CCN(CC(=O)Nc1cccnc1)C2`, the “Percent Effect” value is 119.2%.
With `COCCN1C[C@@H](C)[C@@]2(COCCN(C(=O)c3cccs3)C2)C1.O=C(O)C(F)(F)F`, the “Percent Effect” value is 3.824%.
For `CC(=O)NCCCNCc1ccc(Cl)c2cccnc12` the value was -6.459%.
As for `COCCN1CCO[C@@H]2CN(C(=O)Cc3cccc(F)c3)CC[C@@H]2C1.O=C(O)C(F)(F)F`, the “Percent Effect” value is given as 6.529%.
In the case of `O=C(Cc1ccccn1)N1CCc2ncnc(N3CCCC3)c2CC1.O=C(O)C(F)(F)F`, the “Percent Effect” value is -1.895%.
For `O=C(NCC1(O)CCOC1)NCC1(c2ccccc2Cl)CC1` (stereo unspecified) the value was 3.661%; for `CC(c1ccon1)N(C)S(=O)(=O)NCc1ccccc1` (stereo unspecified), 110%; for `CC(C)C[C@H](NC(=O)CNC(=O)OC(C)(C)C)C(=O)OC(C)(C)C`, 3.003%.
`CCCS(=O)(=O)NCc1ncc(C)c(OC)c1C`: the “Percent Effect” value stood at 21.89%.
The value for `Cc1cc(C(=O)NCC2CCCO2)c(C)n1-c1cccnc1` (stereo unspecified) was -0.4746%; that for `O=C1CC(N(C(=O)CCc2c[nH]c3ccccc23)C2CC2)C(=O)N1` (stereo unspecified) was 78.13%; that for `CCOCCCNc1ncc(-c2cccc(F)c2)c(-c2nccn2C)n1` was 61.85%.
Consider `CN(CC(=O)Nc1ccccc1C(=O)NC1CC1)Cc1ccccc1Cl`, for which the “Percent Effect” value is given as 6.232%.
For the compound `CN(Cc1cccnc1)[C@@H]1CN(C(=O)c2ccno2)[C@@H]2CCCO[C@H]12.O=C(O)C(F)(F)F.O=C(O)C(F)(F)F`, the “Percent Effect” value is listed as 103.3%.
As for `CCCNC(=O)N1CCN(Cc2cc(C)no2)CC1`, the “Percent Effect” value stood at 1.77%.
For the compound `Cn1cc(CN2CC(C(=O)Nc3ccccc3)C3(CCOCC3)C2)cn1.O=C(O)C(F)(F)F` (stereo unspecified), the “Percent Effect” value is recorded as 0.729%.
`COc1cc2c(cc1OC)CN(C(=O)NC(C)c1nncn1C)CC2` (stereo unspecified): the “Percent Effect” value is reported as -16.43%.
`COC(=O)CNC(=O)CSCc1nc(O)c2cc(C)sc2n1`: the “Percent Effect” value turned out to be 28.1%.
For the compound `COc1ccccc1C(O)CNC(=O)NCc1cccnc1OC` (stereo unspecified), the “Percent Effect” value is recorded as -5.086%.
With `Cc1csc([C@H]2C[C@@H]3CCN(C(=O)c4cnccn4)C[C@H]3O2)n1`, the “Percent Effect” value is reported as 7.08%.
